In PubChem BioAssay (EPA / NIEHS):
The source made the active and inactive calls. The calls were made as follows: active = hit-call score of the fitted dose curve at least 0.9, where 1 is the maximum; inactive = score below 0.9.

read-out: Bcl-2 (BAX) gene, BAX (gene 581); experiment: LTEA_HepaRG_BAX: Life Technologies and Expression Analysis (LTEA) Assay for Bcl-2 (BAX) gene using HepaRG (AID 2283470); settings: mRNA level, 48 h; actives raise or lower the signal
Protocol: LTEA_HepaRG is a cell based, multiplexed-readout assay that uses HepaRG, a human liver cell line, with measurements taken at 48 hours after chemical dosing on a 96-well plate.LTEA_HepaRG_BAX is one of 102 assay component(s) measured in the LTEA HepaRG cell culture assay. It is a marker of Cell proliferation, survival, death.Data from the assay component LTEA_HepaRG_BAX was analyzed into 1 endpoint. This assay endpoint, LTEA_HepaRG_BAX, was analyzed with bidirectional fitting relative to DMSO as the negative control and baseline of activity. Using a type of inducible reporter, measures of mRNA induction for gain or loss-of-signal activity can be used to understand regulation of transcription factor activity. To generalize the intended target to other relatable targets, this assay endpoint is annotated to the cell cycle intended target family, where the subfamily is Cell proliferation, survival, death.
A total of 1060 chemcials from the ToxCast library were tested in eight-point concentration-response experiments. Cell culture and cytotoxicity assays were conducted at Thermo Fisher Scientific's Custom Services facility (Madison, WI). A single lot of human HepaRG cells (Thermo Fisher Scientific, Frederick, MD) was used for the cell culture experiments. 96-well format collagen type I coated plates of human HepaRG cells were prepared using established methods. Briefly, cryopreserved HepaRG cells were thawed, plated at a density of approximately 100,000 cells/well in HepaRG Thaw, Plate, and General Purpose media (HPRG770, Thermo Fisher Scientific), and incubated for 48 hours. 0.5% DMSO was selected as vehicle control to balance the requisite need of DMSO in HepaRG cultures to maintain differentiation (for example, baseline metabolism, proportions of hepatocytes vs. cholangiocytes), while enabling further hepatic receptor pathway activation (for example, PXR and CAR) in response to chemical exposure. 48 hours after plating, the culture medium was replaced with HepaRG Serum-Free Incudtion Media. Cells were exposed to each test chemical in duplicate and maintained in CO2 incubators for another 48 hours. Chemical plates were thawed to room temperature and 200x concentrations of treatment groups were prepared. 8-point conentration-reponse curves were made with the highest exposure at 100 uM, followed by half-log dilutions, all in 0.5% DMSO. Each test plate contained variouse controls, induction positive controls (1mM phenobarbital), cytotoxicity positive controls ([…] aflatoxin B1), vehicle controls (0.5% DMSO), and total lysis controls (0.5% DMSO). Cell morphology images were taken using an Essen IncuCyte FLR automated microscope, with six 96-well plates imaged in about 24 minutes. Images were captured and exported and JPEG files. Spent culture media was transfered to black-well plates for the LDH assay, and remaining media was sorted at -80 C for later use. Cells were treated with RLT buffer and frozen until shipped for gene expression analysis. Total RNA was isolated from the cell suspension in 75 uL of Buffer RLT (Qiagen, Germantown, MD 20874) by Quintiles/Expression Analysis (Durham, NC) using a custom isolation procedure. Total RNA from each plate well was transferred to a preamplification plate. Fluidigm's 96.96 Dynamic ArrayTM (Fluidigm, Amsterdam, the Netherlands) technology was used for gene expression analyses by quantitative reverse transcription polymerase chain reaction (qRT-PCR, performed by Quintiles/Expression Analysis, Durham, NC)89. Standard TaqManTM Assays (Applied Biosystems/ThermoFisher Scientific, Foster City, CA) were used to assess the expression of 93 genes selected based on their selectivity and sensitivity to important hepatic receptors known to be modulated by environmental chemicals; importance in human hepatocyte functionality; and hepatotoxicity. […]

Row | Structure (SMILES) | outcome | AC50
1 | CCCCOC(=O)[C@@H](C)Oc1ccc(Oc2ccc(C#N)cc2F)cc1 | inactive | –
2 | CSc1nc(NC(C)C)nc(NC(C)C)n1 | inactive | –
3 | CCOP(=O)(OCC)Oc1cc(C)nc(C(C)C)n1 | inactive | –
4 | CNC(=O)ON=C(C)SC | inactive | –
5 | S=C1NCCN1 | inactive | –
6 | CC(C1CC1)C(O)(Cn1cncn1)c1ccc(Cl)cc1 (stereo not given) | inactive | –
7 | CCOC(=O)CC(SP(=O)(OC)OC)C(=O)OCC (stereo not given) | inactive | –
8 | CCc1cnc(C2=NC(C)(C(C)C)C(=O)N2)c(C(=O)O)c1 (stereo not given) | inactive | –
9 | CC[C@H](C)[C@H]1O[C@]2(C=C[C@@H]1C)C[C@@H]1C[C@@H](C/C=C(\C)[C@@H](O[C@H]3C[C@H](OC)[C@@H](O[C@H]4C[C@H](OC)[C@@H](NC)[C@H](C)O4)[C@H](C)O3)[C@@H](C)/C=C/C=C3\CO[C@@H]4[C@H](O)C(C)=C[C@@H](C(=O)O1)[C@]34O)O2 | – | 50 µM (active)
10 | CNC(=O)ON=C(SC)C(=O)N(C)C | inactive | –
11 | CC1(C(=O)Nc2ccc(O)c(Cl)c2Cl)CCCCC1 | inactive | –
12 | COP(=O)(OC)SCn1c(=O)oc2cc(Cl)cnc21 | inactive | –
13 | CCCSP(=O)(OCC)SCCC | inactive | –
14 | CCc1cccc(C)c1N(C(=O)CCl)C(C)COC (stereo not given) | inactive | –
15 | CCOP(=O)(SC(C)CC)N1CCSC1=O (stereo not given) | inactive | –
16 | CCCCN(CC)c1c([N+](=O)[O-])cc(C(F)(F)F)cc1[N+](=O)[O-] | inactive | –
17 | Nc1c(Cl)cc([N+](=O)[O-])cc1Cl | inactive | –
18 | CCc1cccc(CC)c1N(COC)C(=O)CCl | inactive | –
19 | CON=C(C(=O)OC)c1ccccc1CON=C(C)c1cccc(C(F)(F)F)c1 | inactive | –
20 | Cc1ccn2nc(S(=O)(=O)Nc3c(F)cccc3F)nc2n1 | inactive | –

Row | Structure (SMILES) | outcome | AC50
21 | CC(C)=CC1C(C(=O)OCN2C(=O)C3=C(CCCC3)C2=O)C1(C)C (stereo not given) | inactive | –
22 | O=C(O)c1cc(Oc2ccc(C(F)(F)F)cc2Cl)ccc1[N+](=O)[O-] | inactive | –
23 | C=C(C)[C@H]1Cc2c(ccc3c2O[C@@H]2COc4cc(OC)c(OC)cc4[C@@H]2C3=O)O1 | – | 6.55 µM (active)
24 | CCOP(=S)(OCC)SCCSCC | inactive | –
25 | CC(COc1ccc(Oc2ccccc2)cc1)Oc1ccccn1 (stereo not given) | inactive | –
26 | CCOC(=O)COc1cc(-c2nn(C)c(OC(F)F)c2Cl)c(F)cc1Cl | inactive | –
27 | CN(C)NC(=O)CCC(=O)O | inactive | –
28 | CSc1nnc(C(C)(C)C)c(=O)n1N | inactive | –
29 | CCCOCC(=Nc1ccc(Cl)cc1C(F)(F)F)n1ccnc1 | – | 21.7 µM (active)
30 | C[N+]1(C)CCCCC1 | inactive | –
31 | O=[N+]([O-])c1cc(C(F)(F)F)c(Cl)c([N+](=O)[O-])c1Nc1ncc(C(F)(F)F)cc1Cl | inactive | –
32 | CC(C)[C@H](C(=O)O[C@H](C#N)c1cccc(Oc2ccccc2)c1)c1ccc(Cl)cc1 | inactive | –
33 | CC(C)N(C(=O)SCC(Cl)=C(Cl)Cl)C(C)C | inactive | –
34 | CCCCSP(=O)(SCCCC)SCCCC | inactive | –
35 | CC(Oc1cccc(Cl)c1)C(=O)O (stereo not given) | inactive | –
36 | CSC1=N[C@@](C)(c2ccccc2)C(=O)N1Nc1ccccc1 | inactive | –
37 | CCC(=O)Nc1ccc(Cl)c(Cl)c1 | inactive | –
38 | CN1COCN(Cc2cnc(Cl)s2)C1=N[N+](=O)[O-] | inactive | –
39 | C[Si](Cn1cncn1)(c1ccc(F)cc1)c1ccc(F)cc1 | – | 78.9 µM (active)
40 | CCOP(=S)(Oc1cnc(C(C)(C)C)nc1)OC(C)C (stereo not given) | inactive | –
